Source: PubChem BioAssay (National Center for Advancing Translational Sciences (NCATS))
In the library only some 21% were active in any assay of this set; here they are far more common.
ClpP mod – qHTS Assay for Activators of ClpP. purified B. subtilis ClpP, FRET peptide cleavage, 20 min. Potency, µM (top dose mostly 57.5 µM), inactives show at the highest dose activity change, negative = active. 340,000 compounds, 1.9% hits. AID 651965, 2013; active = well fitted falling curve with a large enough effect; inconclusive = small, poorly fitted or top-dose-only effect; inactive = no such curve, though single readings can be large or run the other way; note: potency is the fitted concentration of half-maximal effect; the source files actives as falling curves though it sought activators and does not explain the sign; nearly all actives have a fitted effect of over 65% in size
Target sequence (P80244 whole entry, looked up): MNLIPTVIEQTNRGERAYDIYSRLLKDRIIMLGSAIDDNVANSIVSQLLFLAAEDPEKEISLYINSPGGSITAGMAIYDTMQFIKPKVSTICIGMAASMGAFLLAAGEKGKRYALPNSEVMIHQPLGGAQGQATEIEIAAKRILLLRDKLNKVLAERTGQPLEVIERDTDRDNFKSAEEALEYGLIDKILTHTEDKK
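FRET quenching reversal measured ClpP activation: 10 microg/mL B. subtilis ClpP at pH 8 with the FRET-FV decapeptide, read at 430 nm after 320 nm excitation. The 20-min minus 0-min signal was scaled between DMSO/no-enzyme wells and ADEP (5.8 microM final).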
IL-1B inflam inh – blocks inflammasome-driven IL-1 beta release; THP-1 LPS/ATP IL-1B secretion, AlphaLISA, 16 h; stronger effect = lower value; activity change, % at 57.5 µM; 360,000 compounds, 4.7% hits; AID 743279; in the data active = activity change below about -50%; inconclusive = mostly about -30% to -49%; note: % is set by controls: 0 for no effect and ±100 for the full control effect
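THP-1 cells pretreated 1 hr with compounds (up to 57.5 uM final), then stimulated with LPS (250 ng/mL final) plus ATP (1.25 mM final); secreted IL-1B measured by AlphaLISA after 16 hr, decreased signal indicating inhibition.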
TDP1 cell noCPT – qHTS for Inhibitors of human tyrosyl-DNA phosphodiesterase 1 (TDP1): qHTS in cells in absence of CPT; DT40 Tdp1-/- hTDP1 cells, no CPT, ATP luminescence, 48 h; Potency, µM (highest dose often 46.2 µM), inactives show at the highest dose activity change, negative = growth inhibition, actives largely listed as inhibitors; 420,000 compounds, 15% hits; note: potency is the fitted concentration of half-maximal effect; % is set by controls: 0 for no effect and ±100 for the full control effect; nearly all actives have a fitted effect of over 55% in size
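DT40 Tdp1-/-;hTDP1 cells, no CPT (DMSO vehicle only), 400 cells/well; compounds pin-transferred; ≥48 hr, 37 °C; CellTiter-Glo 30 min RT dark, luminescence read.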
TDP1 cell CPT – DT40-hTDP1 cell growth loss with CPT. chicken DT40 Tdp1-/-;hTDP1 cells + 20 nM CPT, ATP luminescence, 48 h. Potency, µM (highest dose often 46.2 µM), inactives show top-dose activity change, negative = growth inhibition, usual class: inhibitors. 420,000 compounds, 12% hits. AID 686979; note: potency is the fitted concentration of half-maximal effect; % is set by controls: 0 for no effect and ±100 for the full control effect; nearly all actives have a fitted effect of over 55% in size
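Chicken DT40 Tdp1-/- cells complemented with human TDP1, 400 cells/well, exposed to compounds plus 20 nM camptothecin for at least 48 h at 37 C; viability read as ATP content by CellTiter-Glo luminescence.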
DRD3 agonist – D3 dopamine receptor (human) agonism; P35462; D3R DiscoveRx beta-arrestin cells, luminescence, 90 min; max activation, %; 410,000 compounds, 0.58% hits; AID 652048; in the data active = max activation above about 30%; note: 0% is about no effect
Target sequence (P35462 whole entry, looked up): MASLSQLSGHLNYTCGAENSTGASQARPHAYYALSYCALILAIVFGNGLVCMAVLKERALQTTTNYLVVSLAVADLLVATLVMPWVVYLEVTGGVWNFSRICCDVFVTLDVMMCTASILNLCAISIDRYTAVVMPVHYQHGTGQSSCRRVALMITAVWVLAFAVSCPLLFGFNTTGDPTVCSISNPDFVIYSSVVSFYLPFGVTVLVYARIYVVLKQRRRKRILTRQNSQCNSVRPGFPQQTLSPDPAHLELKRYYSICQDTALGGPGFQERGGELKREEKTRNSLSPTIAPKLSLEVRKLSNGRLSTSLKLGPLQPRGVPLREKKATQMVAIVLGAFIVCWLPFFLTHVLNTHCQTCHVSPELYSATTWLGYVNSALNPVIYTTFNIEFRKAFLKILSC
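Agonist mode: compounds and dopamine controls were applied to plated cells for 90 min at 37 degrees C after an overnight attachment at 1500 cells/well. Luminescent read-out followed 30 - 60 minutes at room temperature with DiscoveRx detection reagent.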
D3 antag – D3 dopamine receptor (human) antagonism; P35462; D3R cells, DiscoveRx beta-arrestin luminescence, antagonist mode; stronger effect = lower value; max response, negative = inhibition, %; 360,000 compounds, 2.5% hits; AID 652054; in the data active = max response below about -50%; inconclusive = no clear call, values can overlap the other calls; note: % is set by controls: 0 for no effect and ±100 for the full control effect
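Cells plated overnight at 1500 cells/well, then exposed to library compounds with dopamine controls for 90 minutes at 37 degrees C. DiscoveRx reagent added for 30–60 minutes at room temperature; luminescence read, quantitative HTS format.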
* hit, by the source's call; i = inactive; ? = inconclusive; · = no result given; [ ] = another dose, or the depositor's remark. Unless noted, calls come from the whole dose curve; as a rule, active = well fitted inhibition curve with a large enough effect; inconclusive = small, poorly fitted or top-dose-only effect; inactive = flat fitted curve, though single readings scatter.

SMILES	ClpP mod	IL-1B inflam inh	TDP1 cell noCPT	TDP1 cell CPT	DRD3 agonist	D3 antag
CCCn1c(CCNc2nc(-c3ccc(Cl)c([N+](=O)[O-])c3)cs2)nc2cc(Cl)c(Cl)cc21	-1%	34	-5%	-11%	-7	-2
CCCCn1c(=O)c2oc3ccccc3c2n(Cc2cccc(C)c2)c1=O	-20%	·	?	-14%	12	·
O=C(CSc1ccc(-c2ccccn2)nn1)Nc1cccc(F)c1	2%	i	18µM*	?	5	15
O=C(Nc1nnc(C23CC4CC(CC(C4)C2)C3)s1)c1ccc(N2C(=O)CCC2=O)cc1	-2%	5	26µM*	?	-7	-7
CC1CC(C)CN(C(=O)c2cccc(S(=O)(=O)N(C)c3ccccc3)c2)C1 (stereo not drawn)	·	3	5.8µM*	8.2µM*	4	4
COC(=O)c1ccc(-n2ccnc2)cc1	·	-11	0%	16%	1	-4
CN1c2ccccc2C2(C)CCCC3=Cc4cc([N+](=O)[O-])cc([N+](=O)[O-])c4OC312 (stereo not drawn)	-1%	-2	23µM*	15µM*	-3	-17
Cc1ccn2c(=O)cc(CSc3nnc(C)s3)nc2c1	-20%	·	-6%	4%	-15	·
CCOc1ccccc1CNC(=O)c1cccc(NC(=O)c2nsc3ccccc23)c1	-29%	·	5.2µM*	5.8µM*	5	·
Nc1c(C(=O)c2ccccc2)sc2c1c(=O)[nH]c(=O)n2-c1ccccc1	30%	24	-23%	-26%	-27	-53*
CCOc1ccc(C(=O)NCC(=O)N2CCCC2)cc1	·	26	-25%	7%	-16	-12
COc1ccc(NC(=O)C2(C)Cc3c(-c4ccc5c(c4)OCO5)ccnc3O2)cc1 (stereo not drawn)	5%	37	2.9µM*	4.1µM*	-4	-5
O=C(COC(=O)c1ccccc1C(=O)c1ccc(Cl)c([N+](=O)[O-])c1)NC1CC1	1%	-103*	16µM*	18µM*	-18	-66*
COc1ccc(N2C(=O)NC(NC(=O)C(C)(C)C)(C(F)(F)F)C2=O)cc1 (stereo not drawn)	0%	18	1%	2%	5	3
COCCNC(=O)/C(C#N)=C/c1ccccc1Br	·	?	16µM*	15µM*	4	2
O=[N+]([O-])c1cc(Br)c2c(c1)CCN2	1%	8	-27%	3%	-1	-11
COCCn1c(N)c(N(Cc2ccccc2)C(=O)c2cc3ccccc3o2)c(=O)[nH]c1=O	0%	13	0%	16%	-6	3
Cc1ccc(-c2nnc(CCC(=O)NCc3csc(C)n3)o2)s1	-12%	4	19%	5%	6	5
CN(C)C(CNC(=O)c1sc2ccccc2c1Cl)c1ccco1 (stereo not drawn)	-2%	-29	?	-29%	-1	?
Cc1ccc(-c2cc(C#N)c(=O)n(Cc3c(Cl)cccc3Cl)c2)cc1	7.1µM*	-4	-25%	?	0	?
COc1ccc(NC(=O)/C=C\C(=O)N(c2ccc(C(C)C)cc2)C(C(=O)NCc2ccco2)c2ccc(F)cc2)cc1 (stereo not drawn)	2%	·	?	18µM*	2	·
CCOc1ccc(N(CC(=O)OC)S(=O)(=O)c2ccc(OC)c(OC)c2)cc1	-2%	15	?	?	-12	3
COc1ccc(CC(N)c2csc(NC(=O)c3ccc(F)cc3)n2)cc1 (stereo not drawn)	-8%	-54*	23µM*	?	4	24
CCN(CC(O)CON=C1c2ccccc2-c2ccccc21)S(=O)(=O)c1ccc(Cl)cc1 (stereo not drawn)	-11%	-62*	15µM*	21µM*	11	67
O=C(Nc1cccc(F)c1)c1ccccc1-c1ccccc1	-1%	-14	4%	?	-1	-16
SMILES	ClpP mod	IL-1B inflam inh	TDP1 cell noCPT	TDP1 cell CPT	DRD3 agonist	D3 antag
CCOc1cccc(C2Oc3nc(SC)nnc3-c3ccccc3N2C(C)=O)c1OC (stereo not drawn)	0%	·	-26%	-27%	6	·
Cc1ccc(-c2cc(C(=O)Nc3nccs3)c3ccccc3n2)c(C)c1	-3%	3	13µM*	13µM*	5	57
CN(C)C(=O)CCc1ccc2c3c([nH]c2c1)[C@]1(C)[C@@H](C(=O)N2CCCCC2)C[C@H](CC(=O)NCc2ccco2)C(=O)N1CC3	-3%	1	2%	14%	9	0
CCc1ccc(CCC(=O)Nc2ccc(Cl)cc2)o1	-2%	-19	-3%	-12%	-1	-4
CN(C)c1ccc(-c2cncnc2NCCc2cnc[nH]2)cc1	·	·	-23%	?	·	·
COC(=O)C1=CN(c2ccc(OC)cc2)C=C(C(=O)OC)C1c1cccc(F)c1	4%	8	-10%	8%	10	10
Cc1ccc(-n2ncc(C(=O)NCCN3CCc4ccccc4C3)c2C2CCNCC2)cc1C	-1%	·	21µM*	21µM*	-21	·
CCOc1ccc2cc(-c3nnc(Nc4ccc(C)cc4)s3)c(=O)oc2c1	0%	·	-14%	-3%	-6	·
CCc1ccc(OCc2cccc(C(=O)N/N=C\c3cnn(C)c3C)c2)cc1	-30%	6	20%	-26%	1	-1
Cc1ccc(O)c(CP(=O)(c2ccccc2)c2ccccc2)c1	-2%	-7	?	?	1	11
Cc1[nH]c2ccccc2c1C(=O)C(C)OC(=O)C1CCC1 (stereo not drawn)	-1%	0	-28%	0%	2	13
Cc1nc(C(C)N(C)Cc2nc(-c3ccc4c(c3)OCO4)no2)c(C)s1 (stereo not drawn)	·	-18	?	23µM*	1	1
CN(C)CCNc1nc2sc3c(c2c(=O)n1CCc1ccccc1)CCCCC3	-2%	-75*	10µM*	21µM*	-10	-1
COc1ccc(CN2CCN(C(=O)c3ccco3)CC2)cc1OCc1ccccc1	-8%	-19	15µM*	?	21	-12
CCOC(=O)N1CCN(S(=O)(=O)N2CCCC(C(=O)NCCCN3CCCCC3)C2)CC1 (stereo not drawn)	0%	0	28%	-7%	0	-3
C=CCCN(C1CCCC1)S(=O)(=O)c1ccccc1Br	-1%	10	-34%	?	10	-12
C=CC[n+]1cccc2cc(Br)ccc21	1%	·	-17%	-15%	·	·
CC1=C(C(=O)OCC2CCCO2)C(c2ccsc2)C2=C(CCCC2=O)N1 (stereo not drawn)	·	10	?	7%	-2	-9
Cc1cc(/C=N/NC(=O)c2cccc(F)c2)c(C)n1-c1ccccc1	-11%	-26	29µM*	?	-6	-12
